Experimental findings from PubChem BioAssay (EPA / NIEHS) are described below.

Assay [1] in a line: APR_HepG2_NuclearSize_72hr: Apredica 72-hour HepG2 Assay for Nuclear Size (AID 2282925). The settings on record: high-content imaging, actives raise or lower the signal. In outline:
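Read-out: nuclear diameter from Hoechst 33342 images (ArrayScan, 20x, six fields/well), via cell-cycle image analysis. HepG2 were dosed 0.39–200 uM for 72 hr in 0.5% DMSO. Bidirectional fit relative to DMSO.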

A short description of assay [2]: ATG_CRE_CIS: Attagene CIS-FACTORIAL HepG2 Assay for human cAMP Responsive Element (CRE) binding protein 3 (AID 2282926). The settings on record: HepG2 CRE cis-reporter, Attagene multiplexed mRNA; actives raise or lower the signal. In outline:
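Endogenous transcription factor activity read via CRE-regulated reporter transcripts in transfected HepG2 cells. After 24 h exposure, RNA was reverse-transcribed, amplified, fluorescently labelled and sized by capillary electrophoresis; gain or loss fitted against DMSO.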

Assay [3] has as its target CCAAT/enhancer-binding protein beta (Homo sapiens) (UniProt P17676). The assay can be described thus: ATG_C_EBP_CIS: Attagene CIS-FACTORIAL HepG2 Assay for human CCAAT/Enhancer Binding Protein (C/EBP) beta (AID 2282927). The settings on record: HepG2 Attagene cis-factorial transcription factor reporter; actives raise or lower the signal. In outline:
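HepG2 transiently transfected with multiplexed reporter units under cis-regulatory promoters reporting endogenous C/EBPb activity. After 24 h exposure, reporter mRNA assayed by RT-PCR, fluorescent labelling, HpaI digestion and capillary electrophoresis; bidirectional fitting versus DMSO.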

A short description of assay [4]: ATG_CMV_CIS: Attagene CIS-FACTORIAL HepG2 Assay for human CMV (Internal Marker) (AID 2282928).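 Also: endpoint acts as a background internal control marker rather than a target.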 The settings on record: HepG2 CMV promoter reporter, transcription factor profiling; actives raise or lower the signal. In outline: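 Bidirectional fits against DMSO are applied to reporter mRNA, read by RT-PCR with capillary electrophoresis, from HepG2 cells exposed 24 h. The endpoint serves as an internal CMV background marker within the cis-factorial reporter panel.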

Assay [5] can be described thus: ATG_DR4_LXR_CIS: Attagene CIS-FACTORIAL HepG2 Assay for human Liver X Receptor (LXR), DR4 submotif (AID 2282929). The settings on record: HepG2 Attagene DR4 cis-reporter, mRNA transcription; actives raise or lower the signal. In outline: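 Measures endogenous transcription factor activity via a DR4-driven reporter transcript in human HepG2 cells. Compounds incubated 24 h; mRNA quantified by RT-PCR and capillary electrophoresis, analysed as gain or loss of signal versus DMSO.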

For assay [6], the target named is Aryl hydrocarbon receptor (Homo sapiens) (UniProt P35869). The assay can be described thus: ATG_Ahr_CIS: Attagene CIS-FACTORIAL HepG2 Assay for human Aryl Hydrocarbon Receptor (Ahr) (AID 2282930). The settings on record: HepG2 AhR cis-factorial reporter transcription; actives raise or lower the signal. In outline:
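HepG2 cells transiently transfected with cis-element-driven multiplexed reporter units; endogenous AhR activity read as reporter mRNA 24 h after dosing, via RT-PCR, 6-FAM labelling, HpaI digestion and capillary electrophoresis. Bidirectional fit relative to DMSO.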

The nature of assay [7]: ATG_AP_1_CIS: Attagene CIS-FACTORIAL HepG2 Assay for human Activator Protein 1 (AP-1) (AID 2282931). The settings on record: HepG2 Attagene cis-factorial AP-1 reporter mRNA; actives raise or lower the signal. An outline of the steps:
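Bidirectional concentration-response fitting against DMSO controls. Underlying signal: reporter mRNA from cis-promoter constructs in transiently transfected HepG2, measured after 24 h by RT-PCR and capillary electrophoresis.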

The nature of assay [8]: ATG_AP_2_CIS: Attagene CIS-FACTORIAL HepG2 Assay for human Activator Protein 2 (AP-2) (AID 2282932). The settings on record: HepG2 AP-2 cis-reporter, Attagene transcription factor profiling; actives raise or lower the signal. An outline of the steps: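 Liver-derived HepG2 line, cis-reporter system measuring endogenous factors; 24 h dosing; reporter mRNA detected by fluorescent RT-PCR and capillary electrophoresis.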

Assay [9] in a line: ATG_BRE_CIS: Attagene CIS-FACTORIAL HepG2 Assay for human Bone Morphogenetic Protein (BMP) Response Element (BRE) (AID 2282933). The settings on record: HepG2 BMP response element reporter, Attagene transcription factor profiling; actives raise or lower the signal. In outline:
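HepG2 cells transiently transfected with multiplexed cis-element reporter units were dosed with chemical for 24 h. Reporter mRNA was measured by RT-PCR with fluorescent labelling, HpaI digestion and capillary electrophoresis; bidirectional fitting relative to DMSO.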

Assay [10] addresses Retinoic acid receptor alpha (Homo sapiens) (UniProt P10276). In words: ATG_DR5_RAR_CIS: Attagene CIS-FACTORIAL HepG2 Assay for human Retinoic Acid Receptor Alpha (RARE), DR5 submotif (AID 2282934).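 As to AC50: reporter responds to endogenous RAR alpha beta and gamma in HepG2 not RARA alone.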 The settings on record: HepG2 Attagene cis-factorial RARE DR5 reporter, mRNA; actives raise or lower the signal. In outline:
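HepG2 cells transiently transfected with multiplexed reporter units; DR5 cis-element drives reporter through endogenous transcription factors. After 24 h dosing, reporter mRNA quantified by RT-PCR, fluorescent labeling, HpaI digestion and capillary electrophoresis; bidirectional fitting versus DMSO.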

Where “and” joins values, the source holds several entries; their conditions need not be identical. Equal values may be shown once. Some structures have more than one record in an assay (separate samples or runs), and their calls can disagree. Calls of active or inactive are those of the source. The calls were made as follows: active = hit-call score of the fitted dose curve at least 0.9, where 1 is the maximum; inactive = score below 0.9.

Aryl hydrocarbon receptor (Homo sapiens), sequence (P35869 whole entry, looked up): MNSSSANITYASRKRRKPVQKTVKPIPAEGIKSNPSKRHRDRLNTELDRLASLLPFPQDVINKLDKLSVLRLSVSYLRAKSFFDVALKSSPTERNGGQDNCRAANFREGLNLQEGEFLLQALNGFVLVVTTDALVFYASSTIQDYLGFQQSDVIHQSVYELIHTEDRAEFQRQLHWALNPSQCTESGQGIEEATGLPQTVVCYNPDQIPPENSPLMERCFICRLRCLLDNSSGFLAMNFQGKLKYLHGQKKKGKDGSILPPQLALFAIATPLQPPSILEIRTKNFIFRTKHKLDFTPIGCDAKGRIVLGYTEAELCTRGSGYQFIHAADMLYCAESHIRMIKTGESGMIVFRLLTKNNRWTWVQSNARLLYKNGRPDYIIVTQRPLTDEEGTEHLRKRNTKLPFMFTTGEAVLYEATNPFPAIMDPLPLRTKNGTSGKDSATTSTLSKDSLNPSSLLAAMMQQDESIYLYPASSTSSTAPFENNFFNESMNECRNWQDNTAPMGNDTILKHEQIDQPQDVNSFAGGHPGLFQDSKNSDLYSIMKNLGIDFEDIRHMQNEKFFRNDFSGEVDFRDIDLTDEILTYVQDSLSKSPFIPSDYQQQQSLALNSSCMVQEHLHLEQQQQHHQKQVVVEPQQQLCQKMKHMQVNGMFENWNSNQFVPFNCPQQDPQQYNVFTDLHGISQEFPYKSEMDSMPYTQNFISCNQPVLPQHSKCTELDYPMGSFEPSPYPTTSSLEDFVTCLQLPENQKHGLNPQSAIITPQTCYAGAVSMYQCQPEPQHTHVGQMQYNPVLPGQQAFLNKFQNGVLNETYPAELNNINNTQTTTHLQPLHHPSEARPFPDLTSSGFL
Retinoic acid receptor alpha (Homo sapiens), sequence (P10276 whole entry, looked up): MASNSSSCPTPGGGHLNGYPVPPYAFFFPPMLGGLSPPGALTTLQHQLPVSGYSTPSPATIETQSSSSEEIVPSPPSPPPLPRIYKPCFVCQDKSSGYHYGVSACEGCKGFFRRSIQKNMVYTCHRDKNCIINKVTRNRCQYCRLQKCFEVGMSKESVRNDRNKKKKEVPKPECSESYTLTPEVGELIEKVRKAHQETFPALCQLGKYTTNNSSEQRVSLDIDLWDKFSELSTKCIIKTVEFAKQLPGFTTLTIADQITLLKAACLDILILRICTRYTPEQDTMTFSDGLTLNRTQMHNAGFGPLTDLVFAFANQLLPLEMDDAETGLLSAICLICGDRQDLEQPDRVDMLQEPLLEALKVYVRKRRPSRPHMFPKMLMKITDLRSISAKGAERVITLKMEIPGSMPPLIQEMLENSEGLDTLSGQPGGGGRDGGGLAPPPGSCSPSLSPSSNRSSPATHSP
CCAAT/enhancer-binding protein beta (Homo sapiens), sequence (P17676 whole entry, looked up): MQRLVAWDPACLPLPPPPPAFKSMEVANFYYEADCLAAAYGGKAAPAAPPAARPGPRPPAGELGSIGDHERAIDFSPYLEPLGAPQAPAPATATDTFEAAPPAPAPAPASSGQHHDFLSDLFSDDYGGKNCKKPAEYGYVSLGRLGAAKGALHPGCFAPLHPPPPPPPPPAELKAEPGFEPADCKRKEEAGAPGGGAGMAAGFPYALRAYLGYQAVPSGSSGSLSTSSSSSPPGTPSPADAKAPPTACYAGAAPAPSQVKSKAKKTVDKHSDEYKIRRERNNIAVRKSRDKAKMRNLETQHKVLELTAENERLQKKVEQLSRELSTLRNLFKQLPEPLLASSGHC

For orientation: AC50 means the midpoint of the concentration-response curve, whichever way the signal moves. On to `CCCOc1sc(C(=O)N2CCC(c3cc(CN)ccc3F)CC2)c(C)c1Br`, for which the figures for the concentration at half-maximal activity (AC50) in assay [1] and in assay [7] were 97.5 µM (active) and 3.7 µM (active), respectively. The call in [2], in assay [3], in assay [4], in [5], in [6] and in assay [8] was inactive. For the same compound, the compound was classed as inactive in [9].
Consider `OCCC(F)(F)C(F)(F)C(F)(F)C(F)(F)C(F)(F)C(F)(F)C(F)(F)C(F)(F)F`, for which the call in assay [1], in [3], in [4], in assay [5], in [6] and in [7] was inactive. In addition, the compound was called inactive in [9]. The AC50 in assay [2] was 26.3 µM (active) and 124 µM (active); in [5], 40.1 µM (active); in [7], 39.1 µM (active).
Consider `CCCCCCCCC(=O)O`, for which the compound was called inactive in assay [1], in [2], in assay [3], in assay [4], in [5] and in assay [6]. The outcome in assay [7] and in [9] was inactive.
In the case of `CCCCC[C@H](O)CC(=O)CCc1ccc(O)c(OC)c1`, the call in assay [1], in assay [2], in assay [3], in assay [4], in assay [5] and in assay [6] was inactive. The outcome in assay [7] and in [9] was inactive.
Take `CC(=O)CC(C)(C)O`: the compound was called inactive in assay [1], in [2], in assay [3], in assay [4], in assay [5] and in assay [7]. Further, the compound was called inactive in assay [8] and in assay [9].
For `Nc1cccc2c(N)cccc12`, the compound was classed as inactive in assay [1], in assay [2], in assay [3], in assay [4], in [5] and in assay [9]. Moreover, the AC50 in assay [6] was 2.85 µM (active); in assay [7], 77.7 µM (active).
Turning to `OC1CCC(C2CCCCC2)CC1` (stereo unspecified), the call in assay [1], in [2], in [3], in assay [6], in assay [7] and in assay [9] was inactive. Besides, the compound was classed as inactive in assay [10]. The AC50 in assay [5] is 158 µM (active) [middle of 4 runs]; in assay [6] it was 1.32 µM (active) and 47 µM (active); in assay [7], 162 µM (active) and 149 µM (active).
In the case of `NC(=O)N1C(=O)C(C(=O)c2cc(Cl)cs2)c2cc(F)c(Cl)cc21` (stereo unspecified), the compound was classed as inactive in [1], in [2], in assay [3], in assay [4], in assay [5] and in assay [6]. Also, the outcome in assay [7] and in assay [9] was inactive.
Take `CCCCCCCC(=O)O`: the result in [1], in assay [2], in assay [3], in [4], in assay [5] and in assay [6] was inactive. Also, the call in assay [7] and in assay [9] was inactive.
Take `CCCCCCCCCCCCc1ccccc1S(=O)(=O)O`: the outcome in [1], in assay [2], in assay [3], in [4], in [5] and in assay [6] was inactive. Further, the result in assay [7], in assay [9] and in [10] was inactive.
As to `CCc1nn(C2CCCCC2)c2cc(C3(C#N)CCC(C(=O)O)CC3)ccc12` (stereo unspecified), the call in assay [1], in [2], in assay [3], in assay [4], in assay [6] and in assay [7] was inactive. Besides, the compound was classed as inactive in assay [9]. Also, the AC50 in assay [5] is 129 µM (active); in assay [10], 0.941 µM (active).
For `COc1ccc([N+](=O)[O-])cc1N`, the result in assay [1], in assay [2], in assay [3], in assay [4], in assay [5] and in assay [6] was inactive. In addition, the outcome in assay [7], in assay [9] and in assay [10] was inactive.
As to `CCCCC(CC)COC(=O)CCCCC(=O)OCC(CC)CCCC` (stereo unspecified), the result in [1], in [2], in [3], in assay [4], in assay [5] and in assay [7] was inactive. For the same compound, the call in [8], in assay [9] and in [10] was inactive. Besides, the AC50 in assay [6] is 87.3 µM (active).
As to `CCN(CC)CCNc1ccc(CNC=O)c2sc3ccc(OC)cc3c(=O)c12`, the outcome in assay [1], in assay [4], in [5] and in [6] was inactive. Also, the half-maximal activity concentration (AC50) in assay [2] was 530 nM (active); in assay [3] it was 0.879 µM (active); in [7], 0.216 µM (active); in assay [9], 0.505 µM (active).
Consider `NCC(F)(F)C(F)(F)C(F)(F)C(F)(F)C(F)(F)C(F)(F)C(F)(F)F`, for which the compound was classed as inactive in assay [2], in assay [3], in [4], in assay [5], in assay [6] and in assay [7]. Also, the call in assay [8] and in assay [9] was inactive.
As for `Cc1oc(-c2ccccc2)nc1CCOc1ccc(C[C@H](Nc2ccccc2C(=O)c2ccccc2)C(=O)O)cc1`, the call in assay [1], in assay [2], in assay [3], in assay [4], in [5] and in assay [6] was inactive. The call in assay [7] was inactive. In addition, in assay [9], the AC50 is 11 µM (active).
On to `N#C[C@@H]1CC(F)(F)CN1C(=O)CNC1CC2CCC(C1)N2c1ncccn1` (stereo partly specified), for which the outcome in assay [1], in [2], in [3], in assay [4], in [5] and in assay [6] was inactive. For the same compound, the outcome in [7], in assay [9] and in assay [10] was inactive.
As to `FC(F)(I)C(F)(F)C(F)(F)C(F)(F)C(F)(F)C(F)(F)I`, the result in [2], in [3], in assay [5], in assay [6], in [7] and in assay [9] was inactive. For the same compound, in assay [4], the AC50 was 9.48 µM (active).
On to `Cc1ccc(S(=O)(=O)O)c(C)c1`, for which the compound was classed as inactive in assay [2], in [3], in assay [4], in assay [5], in assay [6] and in assay [7]. The result in assay [9] was inactive.
